MazF activator: MazEF (E. coli) toxin RNase activation; P0AE70; FAM/BHQ RNA-DNA oligo cleavage fluorescence, 5 h; activation, % at 20 µM; hit rate 0.32% among 350,000; AID 504720; in the data active = activation above about 50%
Target sequence (P0AE70 whole entry, looked up): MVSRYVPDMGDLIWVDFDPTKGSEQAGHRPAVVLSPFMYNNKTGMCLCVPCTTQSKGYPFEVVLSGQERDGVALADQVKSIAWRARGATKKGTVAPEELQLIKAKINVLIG
PriA SSB inh: blocks PriA binding to SSB C-terminal tail; AlphaScreen SSBct-PriA binding, biotinylated peptide; inhibition, % at 33 µM; hit rate 0.6% among 430,000; AID 1272365; in the data active = inhibition mostly above about 37%, no sharp cut-off; inactive = mostly below about 20%
Sa ugtP lethal: compounds lethal to S. aureus RN4220 ugtP deletion mutant | OD600 growth, 16 h | growth inhibition, % (no concentration beside the values) | hit rate 0.54% among 330,000 | AID 1259309; in the data active = growth inhibition above about 68%
BJeLR lethal: BJeLR cell viability loss | BJeLR (HRASV12) viability, CellTiter-Glo ATP luminescence, 48 h | inhibition, % (no concentration beside the values) | hit rate 0.17% among 300,000 | AID 1554; in the data active = inhibition above about 50%
Sa RN4220 lethal: kills Staphylococcus aureus RN4220; hit rate 0.33% among 330,000; S. aureus RN4220 growth, OD600, 16 h; AID 1259311; inhibition, % (test concentration not listed); in the data active = inhibition above about 85%
A number is an active result; ! = not active in a repeat. In the library only some 1.2% were active in any assay of this set; here they are far more common.

`CC(C)C[C@H]1CNC(=S)N1CC1CCN(CC2CCC(C(C)(C)C)CC2)CC1` (stereo partly specified) gave MazF activator inactive and PriA SSB inh inactive.
`Brc1ccc(C=Nc2ccc(Nc3ccccc3)cc2)s1` gave MazF activator inactive, PriA SSB inh 88, Sa ugtP lethal inactive, BJeLR lethal inactive and Sa RN4220 lethal inactive.
`O=[N+]([O-])c1ccc(N/N=C/c2c[nH]c3ccccc23)c(S(=O)(=O)Nc2ccc(Cl)cc2)c1` gave MazF activator inactive and BJeLR lethal inactive.
CC1=NN(c2ccccc2)C(=O)/C1=C/c1cc(C)n(C2CC2)c1C was read as MazF activator 77, PriA SSB inh inactive, Sa ugtP lethal inactive, BJeLR lethal inactive and Sa RN4220 lethal inactive.
Screening CSc1nc2sccc2c(=O)[nH]1 returned MazF activator inactive, PriA SSB inh inactive, Sa ugtP lethal inactive, BJeLR lethal inactive and Sa RN4220 lethal inactive.
CCSc1ccc(C(=O)Nc2nccs2)cc1 was read as PriA SSB inh 64.0.
`O=C(NC1CCN(S(=O)(=O)c2ccc(Cl)cc2)CC1)C1CCCCC1` gave MazF activator inactive, PriA SSB inh inactive, Sa ugtP lethal inactive, BJeLR lethal inactive and Sa RN4220 lethal inactive.
CC1=NN(c2ccc(C(F)(F)F)cn2)C(=O)C1 was read as MazF activator inactive, PriA SSB inh 44.8, Sa ugtP lethal inactive, BJeLR lethal inactive and Sa RN4220 lethal inactive.
For CC(C)OC(=O)C1C(=O)CC(C)(O)C(C(=O)OC(C)C)C1c1cccnc1 (stereo unspecified) the results were MazF activator inactive, PriA SSB inh inactive, Sa ugtP lethal inactive, BJeLR lethal inactive and Sa RN4220 lethal inactive.
Screening COc1ccc(/C=C/C(=O)NCCC(=O)N2CCCN(C)CC2)cc1 returned MazF activator inactive, PriA SSB inh inactive, Sa ugtP lethal inactive, BJeLR lethal inactive and Sa RN4220 lethal inactive.
For O=C(NC(=S)Nc1ccccc1N1CCCC1)c1ccc([N+](=O)[O-])cc1 the results were MazF activator inactive, PriA SSB inh 70, Sa ugtP lethal inactive, BJeLR lethal inactive and Sa RN4220 lethal inactive.
Screening COc1ccc(/C=C/c2cc(-c3ccc(C)cc3)o[n+]2C)cc1 returned MazF activator inactive, PriA SSB inh inactive, Sa ugtP lethal 99.7, BJeLR lethal 63.0 and Sa RN4220 lethal 96.0.
Screening Cc1cccn2cc(-c3cccc(N)c3)nc12 returned PriA SSB inh 52.0.
`N=c1c(C(=O)NCc2ccco2)cc2c(=O)n3ccccc3nc2n1Cc1ccc(Cl)cc1` gave MazF activator inactive, PriA SSB inh inactive, Sa ugtP lethal inactive, BJeLR lethal inactive and Sa RN4220 lethal inactive.
`O=C(C1=C(O)C(=O)N(c2nccs2)C1c1ccccc1)c1cc2ccccc2o1` (stereo unspecified) gave MazF activator 227, PriA SSB inh inactive, Sa ugtP lethal inactive, BJeLR lethal inactive and Sa RN4220 lethal inactive.
Cc1c(C(=O)Nc2ccc3c(c2)OCO3)sc2nc(-c3ccccc3)cn12 was read as MazF activator 66, PriA SSB inh inactive, Sa ugtP lethal inactive, BJeLR lethal inactive and Sa RN4220 lethal inactive.
For CC[n+]1c(/C=C/N(C)c2ccccc2)sc2ccc(Cl)cc21 the results were MazF activator inactive, PriA SSB inh inactive, Sa ugtP lethal inactive, BJeLR lethal inactive and Sa RN4220 lethal inactive.
Screening CSc1ccc(CNC(=O)CSc2nccn2-c2cccc(C(=O)NCc3ccco3)c2)cc1 returned PriA SSB inh 46.
Screening CC[n+]1c(/C=C/c2c[nH]c3ccccc23)ccc2cc(C)ccc21 returned MazF activator inactive, PriA SSB inh inactive, Sa ugtP lethal 97 and Sa RN4220 lethal 96.
`Oc1cccc(/C=N/NC(=S)Nc2cccnc2)c1O` gave MazF activator inactive and BJeLR lethal inactive.
For COc1cc([N+](=O)[O-])cc(C=NNC(=O)Cn2cncn2)c1O the results were PriA SSB inh inactive, Sa ugtP lethal inactive and Sa RN4220 lethal inactive.
CCN1C(=O)c2cccc3c(NC(=O)c4ccc5c(c4)OCCO5)ccc1c23 was read as MazF activator 94.8, PriA SSB inh inactive, Sa ugtP lethal inactive, BJeLR lethal inactive and Sa RN4220 lethal inactive.
c1cnc2c(c1)c1nccnc1c1cccnc12 was read as PriA SSB inh 114.0.
`COc1ccc(C(=O)CN2CCN(CCN3C(=O)c4cccc5cccc(c45)C3=O)CC2)cc1` gave MazF activator inactive, PriA SSB inh 62.0!, Sa ugtP lethal inactive, BJeLR lethal inactive and Sa RN4220 lethal inactive.
Screening COc1ccc2nc(N(CCN(C)C)C(=O)c3ccc(C(=O)c4ccccc4)cc3)sc2c1 returned MazF activator inactive, PriA SSB inh 50, Sa ugtP lethal inactive, BJeLR lethal inactive and Sa RN4220 lethal inactive.
For CC(=O)N/C(=C/c1ccccc1)c1ccccc1 the results were MazF activator inactive and PriA SSB inh inactive.
`Cc1cccc(C(=O)OCc2cc3ccccc3[nH]c2=O)c1` gave MazF activator 77, PriA SSB inh inactive, Sa ugtP lethal inactive, BJeLR lethal inactive and Sa RN4220 lethal inactive.
Screening O=C(Nc1ccc2c(c1)N(C(=O)c1ccco1)CC2)c1ccc(F)c(F)c1 returned PriA SSB inh inactive.
O=C(N/N=C/c1ccc(Sc2nc3ccccc3s2)c([N+](=O)[O-])c1)c1ccccn1 was read as MazF activator 100.8 and BJeLR lethal inactive.
For CC1c2cccc(O)c2C(O)=C2C(=O)[C@]3(O)C(O)=C(C(N)=O)C(=O)C(N(C)C)C3C(O)C21 (stereo partly specified) the results were Sa ugtP lethal 99 and Sa RN4220 lethal 100.
CC(NC1CCCC1)C(=O)Nc1ccccc1-c1ccccc1 (stereo unspecified) was read as MazF activator inactive, PriA SSB inh inactive, Sa ugtP lethal inactive, BJeLR lethal inactive and Sa RN4220 lethal inactive.
O=c1ccnc(Sc2ncccc2[N+](=O)[O-])[nH]1 was read as MazF activator inactive, PriA SSB inh inactive, Sa ugtP lethal inactive and Sa RN4220 lethal inactive.
`COc1cccc2cc(C(=O)NCCn3ccnc3-c3ncccn3)oc12` gave PriA SSB inh 46.0.
`Cc1ccc(CNC(=O)c2ccc(N3CCc4ccccc43)c([N+](=O)[O-])c2)cc1` gave MazF activator inactive, PriA SSB inh 66, Sa ugtP lethal inactive, BJeLR lethal inactive and Sa RN4220 lethal inactive.
Screening Nc1ccc(-c2cc(-c3ccc(N)cc3)nc(-c3ccccc3)n2)cc1 returned MazF activator inactive, PriA SSB inh inactive, Sa ugtP lethal inactive, BJeLR lethal inactive and Sa RN4220 lethal inactive.
For Cc1ccc(C(C)C)cc1OCCOCCN1CCCC1 the results were MazF activator 92, PriA SSB inh inactive, Sa ugtP lethal inactive, BJeLR lethal inactive and Sa RN4220 lethal inactive.
For COC(=O)C1C(C)OC(=O)NC1c1ccccc1 (stereo unspecified) the results were Sa ugtP lethal inactive and Sa RN4220 lethal inactive.
Screening O=[N+]([O-])c1ccc(N2CCCC2)cc1N1CCOCC1 returned PriA SSB inh inactive.
For CCN(c1ccccc1)S(=O)(=O)c1ccc(C(=O)N(CCCN(C)C)c2nc3c(C)cccc3s2)cc1 the results were MazF activator inactive, PriA SSB inh 36.0!, Sa ugtP lethal inactive, BJeLR lethal inactive and Sa RN4220 lethal inactive.
For O=C(O)c1ccc(N=Cc2c(O)ccc3ccccc23)cc1 the results were MazF activator inactive, PriA SSB inh inactive, Sa ugtP lethal inactive, BJeLR lethal inactive and Sa RN4220 lethal inactive.
Screening O=C(Nc1nnc(-c2ccc3c(c2)CCCC3)o1)c1cc(Cl)sc1Cl returned PriA SSB inh inactive.
CCOc1ccc(N2C(=O)CC(Sc3nc(O)c(CC)c(=O)[nH]3)C2=O)cc1 (stereo unspecified) was read as MazF activator inactive, PriA SSB inh inactive, Sa ugtP lethal inactive, BJeLR lethal inactive and Sa RN4220 lethal inactive.

Screening results deposited in PubChem BioAssay by several laboratories.
